Compound activity as filed in PubChem BioAssay.
NS1 function inh: inhibitors of influenza NS1 protein function | actives 0.4% (n = 270,000) | Potency, µM (top dose mostly 46.1 µM), inactives show top-dose activity, positive = more growth; calls by dose curve; note: potency is the fitted concentration of half-maximal effect; actives are rising curves; nearly all actives have a fitted effect of over 50% in size
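Growth recovery, yeast-based: influenza A NS1 expressed in S. cerevisiae causes slow growth, and suppressors are detected by OD600. The parent strain without NS1 is used as positive control.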
SARS PLP yeast: blocks SARS-CoV papain-like protease in a yeast assay. Potency, µM (titrated, usually from 32.9 µM), without a hit: at the top dose activity, positive = growth rescue, hits mostly activators. actives 0.19% (n = 330,000). AID 485353. S. cerevisiae expressing SARS-CoV PLpro, growth rescue; calls by dose curve; note: potency is the fitted concentration of half-maximal effect; 0% is about no effect; nearly all actives have a fitted effect of over 55% in size
CHX counter: affects cycloheximide protein synthesis inhibition readout, counter-screen; max response, %; actives 12% (n = 300,000); cell reporter, cycloheximide protein synthesis inhibition counterscreen; in the data active = max response mostly above about 13%, no sharp cut-off; inactive = mostly below about 14%; note: read at 38.3 µM for the half of the compounds with a filed dose; 0% is about no effect
Tb PYK inh: inhibitors of Trypanosoma brucei pyruvate kinase; TbPYK enzyme, Kinase-Glo Plus ATP luminescence, 45 min; AID 624173; actives 0.12% (n = 410,000); Potency, µM (doses to about 76.8 µM), for inactives: top-dose activity, negative = inhibition, most hits filed as inhibitors; note: potency is the fitted concentration of half-maximal effect; % is set by controls: 0 for no effect and ±100 for the full control effect; nearly all actives have a fitted effect of over 50% in size
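Luminescent Kinase-Glo Plus end-point after 45 min room-temperature reaction of T. brucei pyruvate kinase started with 130 uM ADP (final). Buffer TEA 50 mM pH 7.2 with KCl, MgCl2, BSA, Tween-20; titration-based qHTS with fitted concentration-effect curves.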
LmPK inhibitor: blocks Leishmania mexicana pyruvate kinase activity | purified LmPK, Kinase-Glo ATP luminescence, 1 h | Potency, µM (doses to about 57.5 µM), for inactives: top-dose activity change, negative = inhibition, usual class: inhibitors | actives 0.37% (n = 290,000) | AID 1721; note: potency is the fitted concentration of half-maximal effect; % is set by controls: 0 for no effect and ±100 for the full control effect
Target sequence (Q27686 whole entry, looked up): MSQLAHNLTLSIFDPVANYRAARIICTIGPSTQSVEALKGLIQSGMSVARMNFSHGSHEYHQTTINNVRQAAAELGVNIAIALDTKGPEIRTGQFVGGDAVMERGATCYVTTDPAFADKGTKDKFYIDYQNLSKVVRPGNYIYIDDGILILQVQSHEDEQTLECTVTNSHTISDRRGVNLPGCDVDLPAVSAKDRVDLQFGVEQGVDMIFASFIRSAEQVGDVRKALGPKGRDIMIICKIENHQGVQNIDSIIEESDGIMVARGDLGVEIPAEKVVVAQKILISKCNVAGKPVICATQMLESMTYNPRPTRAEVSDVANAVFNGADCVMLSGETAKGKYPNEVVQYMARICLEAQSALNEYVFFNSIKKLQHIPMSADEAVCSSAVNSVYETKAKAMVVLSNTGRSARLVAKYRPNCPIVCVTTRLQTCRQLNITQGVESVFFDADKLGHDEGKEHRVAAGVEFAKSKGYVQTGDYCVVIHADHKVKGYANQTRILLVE
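Kinase-Glo luminescence read after 1 h RT reaction of 0.1 nM LmPK with 0.5 mM PEP and 0.1 mM ADP. Activity scaled between uninhibited and enzyme-free controls.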
Shiga inhibitor: Shiga toxin inhibition; actives 9.2% (n = 290,000); AID 2315; inhibition, % at 38.7 µM; Vero cells, Shiga toxin protein synthesis inhibition reporter; in the data active = inhibition mostly above about 28%, no sharp cut-off; inactive = mostly below about 43%; note: 0% is about no effect
* hit, by the source's call; ? = inconclusive; . = not tested or not shown; [ ] = dose if it differs, or a comment. Only a selection was taken, and hits are over-represented in it overall. Unless noted, calls come from the whole dose curve; as a rule, active = well fitted curve in the direction sought with a large enough effect; inconclusive = small, poorly fitted or top-dose-only effect, or another doubt; inactive = no such curve, though single readings can be large; an effect the other way counts as inactive or inconclusive.

SMILES	NS1 function inh	SARS PLP yeast	CHX counter	Tb PYK inh	LmPK inhibitor	Shiga inhibitor
CCOc1ccccc1N(C(=O)Nc1ccc(Cl)cc1)C1=NC(C)CS1 (centres undefined)	-10%	10%	25*	-1%	2%	82*
COc1ccc(/C=N/NC(=O)c2ccc(Br)cc2)cc1Cn1cc(Cl)cn1	2%	11%	-3	-7%	1%	-8
O=C(Nc1ccc(F)cc1)C(=O)C1C(=O)Nc2ccccc21 (centres undefined)	-5%	-1%	14	0%	-2%	55*
O=C(OCc1cc(Cl)ccc1OC(F)F)c1ccc([N+](=O)[O-])o1	-113%	-24%	-4	.	-5%	-3
Cc1ccccc1OCc1ccc(-c2nc(C#N)c(N3CCN(c4ccccc4)CC3)o2)o1	.	.	.	-5%	.	.
Cn1c2cc(B(O)O)sc2c2cnn(Cc3c(F)cccc3Cl)c(=O)c21	.	-2%	.	.	.	.
O=S(=O)(c1cccs1)N1CCCc2cccc(O)c21	-31%	1%	54*	-5%	2%	80*
COc1ccc(C(=O)NCCNc2ccccc2[N+](=O)[O-])cc1	-9%	1%	32*	0%	-13%	77*
O=C(N/N=C/c1ccc([N+](=O)[O-])cc1)c1cccs1	1%	0%	34*	0%	2%	31
CCOC(=O)c1c(C)nsc1NC(=O)C1(C)CCN1C(=O)CC (centres undefined)	.	.	.	6%	.	.
Cc1nc(CS(=O)(=O)c2ccc(Cl)cc2)cc(Sc2ccccc2Cl)n1	-22%	-11%	-3	-6%	0%	19
Cc1cccc(-c2noc(CSc3nc(-c4ccc(F)cc4)cc(=O)[nH]3)n2)c1	.	.	.	8%[15.4 µM]	.	.
O=[N+]([O-])c1ccc2c(c1)/C(=N\O)c1ccccc1-2	7%	-3%	6	11%	12%	39
COc1ccccc1CNc1ncc(-c2ccc(F)cc2)n1C	11%	-3%	7.6*	6%	-6%	19
COc1ccc(OCC(=O)Nc2ccc(O)c(-c3nc4ccccc4s3)c2)cc1	.	.	.	0%	.	.
CN(C)c1oc(COc2ccccc2F)nc1C#N	0%	-2%	29*	2%	-4%	59*
Clc1ccc2oc(-c3ccccc3)nc2c1	6%	-3%	46*	1%	-19%	107*
CNc1ccccc(-c2ccc3cc4c(cc3n2)OCO4)c1=O	3%	-43%	66*	0%	-24%	59*
NNC(=O)c1cc2cc3ccccc3nc2s1	.	-2%	45*	2%	-13%	67
N=C1/C(=C\c2ccc(OC(=O)c3ccccc3Cl)cc2)C(=O)N=C2SC(N3CCOCC3)=NN12	4%	-7%	24*	-11%	-9%	58*
CCOc1ccc(-n2nc(CO)c(C(=O)NCc3cccs3)n2)cc1	.	.	.	1%	.	.
CN(C)S(=O)(=O)c1ccc(C(=O)Nc2ccc(CCC(=O)N3CCCC3)cc2)cc1	-5%	11%	-2	-6%	2%	-4
COc1ccc2c(c1)O[C@H](c1ccc3c(c1)OCO3)[C@@H](OC(=O)N[C@H]1CCCc3ccccc31)C2=O	30%	0%	-1	2%	4%	19
Cc1cc(C)c(S(=O)(=O)c2cccc(C(F)(F)F)c2)c(=O)[nH]1	-2%	1%	-3	-4%	-2%	3
CCn1cc(Br)c(C(=O)Nc2ccccc2C(=O)OC)n1	.	-4%	0	1%	-1%	-2
SMILES	NS1 function inh	SARS PLP yeast	CHX counter	Tb PYK inh	LmPK inhibitor	Shiga inhibitor
O=C(CCc1nc2cccnc2n1Cc1cccs1)Nc1cccc(C(F)(F)F)c1	.	.	.	1%	.	.
O=C1CCC(=O)N1CCSC(=S)N1CCSCC1	-5%	0%	14*	-8%	0%	60*
C/C(=N\OCC(=O)NC12CC3CC(CC(C3)C1)C2)c1cc2ccccc2o1	-20%	-72%	18*	5%	3%	6
O=C(CCCCCNc1nc(=S)[nH]c2ccccc12)NCc1ccccc1Cl	8%	1%	-1	.	5%	-10
COc1ccc(CC(=O)Nc2ccc(-c3cn4ccc(C)cc4n3)cc2)cc1	0%	-9%	16*	4%	-6%	16
O=C(O)c1ccc(NCc2nc3ccccc3n2Cc2ccccc2)cc1	-67%	1%	-2	-1%	-6%	-5
O=C(N/N=C/C=C/c1ccccc1)c1n[nH]c2c1CCC2	10%	5%	15*	3%	6%	21
O=C(O)c1cccc(N2C(=O)c3cccc(Oc4ccc(Cl)cc4)c3C2=O)c1	22%	?	19*	5%	5%	1
